PubChem BioAssay
Active and inactive are the calls of the source.

Legend:
Albumin (Bos taurus) = Albumin (Bos taurus) (UniProt P02769); experiment: bovine serum albumin binders on microarray, profiling panel, artefact control for SMM control protein annotation, biochemical, small-molecule microarray, Alexa647 label, 635/667 nm fluorescence (AID 1118); conditions: BSA-A647 binding, fluorescence 635 nm, higher = more signal;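 further: score merges 667 nm emission intensity and signal-to-noise per printed compound spot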
[1] = small-molecule microarray binders of probe aXIP, primary screen, biochemical, NeuroSMM set, 635/667 nm fluorescence (AID 1119); conditions: higher = more signal, called active from +8 up or from −8 down;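 further: probe is the protein aXip251-270 applied at 1 µg/mL to compound-printed slides; binding of probe to printed compounds measured as 667 nm fluorescence plus signal to noise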
[2] = small-molecule binders of probe aNOTCH3, primary screen, biochemical, small-molecule microarray, 635/667 nm fluorescence (AID 1120); conditions: higher = more signal;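 further: probe is a biotin-tagged antibody raised against NOTCH3 rather than NOTCH3 protein; score merges spot fluorescence near 667 nm with spot signal to noise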
[3] = small-molecule binders of probe aNOTCH2, primary screen, biochemical, small-molecule microarray, 635/667 nm fluorescence (AID 1121); conditions: higher = more signal;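 further: score merges feature fluorescence read at 667 nm with its signal to noise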
[4] = target: Carbonic anhydrase 2 (Homo sapiens) (UniProt P00918); experiment: CAII small-molecule binders, profiling panel, biochemical, small-molecule microarray, Alexa647-labelled CAII (AID 1122); conditions: CAII-A647 binding fluorescence, higher = more signal
[5] = COS7 lysate on small-molecule microarray, probe aHis, 635 nm (AID 1123); conditions: COS7 cell lysate, fluorescence, higher = more signal;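 further: z-score combines 667nm fluorescence intensity with signal-to-noise per printed compound spot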
[6] = compound binding in COS7 lysate, probe aLAP1, primary screen, cell lysate, small-molecule microarray (AID 1124); conditions: probe aLAP1, fluorescence, higher = more signal;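 further: lysate comes from COS7 cells expressing LAP1 and is applied at 0.3 µg/mL; score merges spot fluorescence near 667 nm with signal-to-noise over triplicate slides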
Sam68 (KHDRBS1) = experiment: Sam68 small-molecule binders, primary screen, biochemical, small-molecule microarray, 635 nm fluorescence (AID 1125); conditions: small-molecule microarray binding, higher = more signal;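 further: score merges 667 nm channel intensity with signal to noise over triplicate slides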
[7] = test system: Chordin-like protein 2 (CHRDL2); experiment: CHRDL2 small-molecule binders, primary screen, biochemical, small-molecule microarray, 635 nm fluorescence (AID 1126); conditions: small-molecule microarray binding, fluorescence 635 nm; higher = more signal;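 further: printed compound slides probed with Chrdl2 protein at 4 µg/mL for 1 h at 4 C; score merges 667 nm emission intensity with signal to noise over three replicate slides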
[8] = target: Concanavalin-A (Canavalia ensiformis) (UniProt P02866); experiment: ConA small-molecule binders, primary screen, artefact control for SMM control protein annotation, biochemical, small-molecule microarray, Alexa647 label, 635 nm (AID 1127); conditions: ConA-A647 binding fluorescence, higher = more signal;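 further: z combines 667 nm emission intensity with signal-to-noise across three replicate slides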
Sequence of Concanavalin-A (Canavalia ensiformis) (P02866 whole entry, looked up): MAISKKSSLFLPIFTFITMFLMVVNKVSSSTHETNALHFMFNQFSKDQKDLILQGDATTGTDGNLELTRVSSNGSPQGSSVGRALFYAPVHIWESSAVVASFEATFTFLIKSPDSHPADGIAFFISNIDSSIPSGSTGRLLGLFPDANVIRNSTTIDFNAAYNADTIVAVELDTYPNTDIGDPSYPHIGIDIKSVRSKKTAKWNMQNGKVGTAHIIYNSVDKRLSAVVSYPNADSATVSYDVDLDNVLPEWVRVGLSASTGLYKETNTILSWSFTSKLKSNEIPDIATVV

Sequence of Albumin (Bos taurus) (P02769 whole entry, looked up): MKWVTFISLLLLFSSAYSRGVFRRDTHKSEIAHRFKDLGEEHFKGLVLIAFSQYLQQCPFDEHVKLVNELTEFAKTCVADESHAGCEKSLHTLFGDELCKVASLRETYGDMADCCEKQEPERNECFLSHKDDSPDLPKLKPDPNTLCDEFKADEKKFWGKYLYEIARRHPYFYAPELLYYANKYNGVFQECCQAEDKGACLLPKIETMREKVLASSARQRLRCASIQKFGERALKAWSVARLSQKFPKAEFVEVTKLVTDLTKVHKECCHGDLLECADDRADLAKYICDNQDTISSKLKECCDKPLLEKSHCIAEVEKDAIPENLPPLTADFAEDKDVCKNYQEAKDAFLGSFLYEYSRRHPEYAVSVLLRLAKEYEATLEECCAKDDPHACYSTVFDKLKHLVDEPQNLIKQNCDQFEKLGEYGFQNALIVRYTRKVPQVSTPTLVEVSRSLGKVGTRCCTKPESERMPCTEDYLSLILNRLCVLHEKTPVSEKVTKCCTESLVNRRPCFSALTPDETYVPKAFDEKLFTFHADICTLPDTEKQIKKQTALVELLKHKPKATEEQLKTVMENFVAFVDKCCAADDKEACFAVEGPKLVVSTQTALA

Compound | composite z-score (Albumin (Bos taurus)) | composite Z-score [1] | composite z-score [2] | composite z-score [3] | composite z-score [4] | composite z-score [5] | composite z-score [6] | composite z-score (Sam68 (KHDRBS1)) | composite z-score [7] | composite z-score [8]
CC1(C)OCC(C(O)C2=CCCCC2=O)CO1 (stereo not given) | 0.157 | 0.0887 (inactive) | 0.119 | 0.148 | 0.548 | 0.395 | 0.697 | 0.826 | 0.883 | 1.01
COC(=O)[C@H](C)NC(=O)CCC1CC(OC(=O)NCCc2ccc(F)cc2)CC2(CCCC(COC(=O)NCCc3ccc(Cl)cc3)O2)O1 (stereo not given in full) | -0.167 | 0.65 (inactive) | 0.0573 | -0.0261 | 0.0606 | 0.925 | 0.0391 | 1.07 | 1.09 | 0.925
C=CC[C@]1(C(=O)NCc2ccccc2)N=C(c2ccc(OCCCO)cc2)O[C@H]1c1ccccc1 | 0.866 | -0.275 (inactive) | 0.0488 | -0.123 | 0.69 | 2.65 | 0.308 | 1.28 | -0.911 | 0.691
CCOC(=O)CCN1C(=O)[C@H]2[C@H]3[C@H](O)[C@H](O)CC(=O)[C@H]3CC[C@H]2C1=O | 0.132 | 0.466 (inactive) | 0.0282 | -0.0986 | -0.214 | 0.197 | -0.386 | 0.321 | 0.454 | 0.528
O=C1[C@H]2[C@H]3[C@H](O)[C@H](O)CC(=NO[C@@H]4O[C@H](CO)[C@@H](O)[C@H](O)[C@H]4O)[C@H]3CC[C@H]2C(=O)N1Cc1ccc2c(c1)OCO2 | 0.861 | -0.161 (inactive) | -0.0984 | -0.106 | 0.173 | 1.42 | 0.0185 | 0.89 | -0.575 | 0.619
COC(=O)[C@@]1(Cc2ccc(OC)cc2)[C@H]2c3cc(C(=O)N4CCCC4)n(Cc4cc(F)c(F)c(F)c4)c3C[C@H]2CN1C(=O)c1ccccc1 | 1.04 | 0.188 (inactive) | 1.69 | 0.882 | 0.765 | 3.06 | 1 | 1.3 | -0.593 | 1.21
COc1ccc(O[C@H]2C=C[C@@H](c3ccccc3)O[C@@H]2COC(=O)CCC(C)=NOC[C@@H](C)[C@H](OCc2ccccc2)C(C)C)cc1 | -0.874 | 0.289 (inactive) | -0.155 | -0.157 | -0.608 | -0.52 | -0.212 | -1.03 | -0.522 | -2.04
CO[C@@H]1COC(=O)CC=C[C@@H](C)[C@@H]2C=C[C@H](O)[C@@H](COC(=O)CCC[C@H]1C)O2 | -0.203 | 0.135 (inactive) | 0.0319 | -0.184 | -0.455 | -1.2 | 0.0206 | 0.0503 | 1.3 | -0.239
CC(=O)C[C@H](O)[C@@H](NC(=O)OC(C)(C)C)C(C)C | -0.587 | -0.24 (inactive) | -0.0903 | -0.14 | -0.424 | -0.336 | -0.286 | -1.8 | -0.405 | -0.385
O=C1[C@H]2[C@H]3[C@H](O)[C@H](O)CC(=NOC[C@@H](O)COCc4ccco4)[C@H]3CC[C@H]2C(=O)N1Cc1ccc2c(c1)OCO2 | -0.244 | -0.377 (inactive) | -0.29 | -0.17 | -0.441 | -0.385 | 0.311 | 0.0595 | 1.49 | -1.26
C#CCCCON=C1C[C@@H](O)[C@@H](O)[C@@H]2[C@@H]3C(=O)N(CCC(=O)OCC)C(=O)[C@@H]3CC[C@@H]12 | 0.674 | -0.521 (inactive) | 0.0836 | -0.0404 | -0.0544 | 0.166 | 1.05 | -0.349 | 0.715 | -0.962
CCN1C(=O)[C@H]2[C@H]3[C@H](O)[C@H](O)CC(=NOCC=C(C)CCC=C(C)C)[C@H]3CC[C@H]2C1=O | -1.33 | -0.768 (inactive) | 0.0876 | -0.182 | 0.578 | 0.41 | 0.714 | 1.3 | 1.3 | -0.0616
C=CCC(OC(C)=O)[C@@H]1[C@@H](N(Cc2cc3ccccc3o2)C(=O)Cc2ccc(F)cc2)c2cc(OCCCO)ccc2N1C(=O)Cc1ccc(OC)cc1 (stereo not given in full) | 0.323 | -0.353 (inactive) | -0.0932 | -0.178 | -0.446 | -0.372 | -0.374 | -0.243 | 0.448 | -0.437
CCOC(=O)NN=C1C[C@@H](O)[C@@H](O)[C@@H]2[C@@H]3C(=O)N(C4CCCCC4)C(=O)[C@@H]3CC[C@@H]12 | 0.272 | -0.288 (inactive) | -0.0598 | -0.0534 | 0.0286 | -0.636 | 1.25 | 0.39 | 0.645 | 0.616
Cn1c(=O)n2n(c1=O)[C@H]1[C@H](O)[C@@H]3O[C@@H]3C(=NOC[C@@H](O)COCc3ccco3)[C@H]1CC2 | 0.125 | -0.383 (inactive) | 0.236 | -0.208 | -0.142 | 0.145 | -0.0856 | 0.373 | 0.535 | 0.59
C#C[C@@H](CC)O[Si](C#Cc1ccc(Oc2ccccc2)cc1)(C(C)C)C(C)C | -0.109 | 0.317 (inactive) | 0.122 | -0.11 | 0.535 | 0.476 | 0.339 | 1.3 | 0.234 | 0.218
CO[C@@H]1COC(=O)[C@H](C)NC(=O)[C@@H](C)COC(=O)CCC[C@H]1C | -0.163 | -0.0735 (inactive) | 0.111 | -0.161 | 0.409 | 0.421 | -0.0546 | 0.769 | 0.777 | -0.288
CC(CCN1CCc2nc(-c3ccccc3)c(-c3ccccc3)cc2C1)=NO[C@@H](C)c1cn([C@H](CO)Cc2ccccc2)nn1 | 0.908 | 0.715 (inactive) | 0.0242 | -0.117 | 0.526 | -0.478 | -0.208 | -0.163 | 0.0808 | -0.602
COCCOC(=O)N1C(=O)[C@@]2(c3cc(C#Cc4ccc(OC)cc4)ccc31)[C@H](c1ccc(O)cc1)N1[C@H](c3ccccc3)[C@H](c3ccccc3)OC(=O)[C@H]1[C@@H]2C(N)=O | 0.595 | 0.0583 (inactive) | 0.357 | -0.108 | 0.48 | 1.52 | 0.364 | 1.29 | 0.356 | 1.12
CC(C)=CCCC(C)=CCON=C1C[C@@H](O)[C@@H](O)[C@@H]2[C@@H]3C(=O)N(C[C@@H]4CCCO4)C(=O)[C@@H]3CC[C@@H]12 | -0.506 | 2.86 (inactive) | -0.0328 | -0.0907 | 0.452 | 0.877 | -0.108 | 1.3 | 1.39 | 0.296
COc1ccc(CCNC(=O)[C@@H]2c3ccccc3C(=O)N(c3ccc(C)cn3)[C@H]2c2ccc(CO)cc2)cc1 | 0.45 | 0.378 (inactive) | -0.406 | -0.0959 | 0.77 | 1.5 | 0.539 | -0.121 | -1.76 | -1.45
CC(C)c1ccc(NN2C(C(O)c3ccc4c(c3)OCO4)C=CC3C(=O)N(c4ccccc4)C(=O)C32)cc1 (stereo not given) | 1 | 0.491 (inactive) | 0.166 | -0.0267 | 0.564 | 2.6 | 0.738 | 1.29 | -0.0586 | 1.18
O=C1C[C@@H](O)[C@@H](O)[C@@H]2[C@@H]3C(=O)N(c4ccc(F)cc4F)C(=O)[C@@H]3CC[C@@H]12 | 0.129 | -0.521 (inactive) | -0.0631 | -0.118 | 0.234 | -0.344 | 0.495 | 0.236 | 0.65 | -0.397
